Consider 22 molecules from PubChem BioAssay (NCATS).

For some assays here: Potency and affinity values are given separately. Activity calls are given as the source filed them.

As usually defined, the AC50 is the concentration at which the activity in the assay is half-maximal.

For assay [1] the following is noted: Ebola virus entry assay, green fluorescence channel.
The conditions of assay [2]: Ebola virus entry assay, blue channel fluorescence.
The conditions of assay [3]: Ebola virus entry assay, green fluorescence channel. This is another data set of the same source.
The conditions of assay [4]: Ebola virus entry assay, ratio channel readout.
For assay [5] the following is noted: Ebola virus entry assay, blue channel fluorescence. The source holds these as a separate data set.
The conditions of assay [6]: Ebola virus entry assay, ratio channel.
For assay [7] the following is noted: Ebola virus entry assay, green channel fluorescence.
The conditions of assay [8]: Ebola virus entry assay, reporter ratio channel.
For assay [9] the following is noted: Ebola virus entry assay, blue channel (ratio component).
The conditions of assay [10]: Ebola virus entry reporter assay, green channel fluorescence.
For assay [11] the following is noted: Ebola virus entry cell assay, ratio channel.
The nature of assay [12]: Immunotoxin (HA22) sensitization/mitigation study. Vehicle arm (PBS) (AID 1159510). Also: potency is read from the fitted curve at half-maximal effect. The settings on record: cancer cells viability with PBS vehicle (HA22 study); series mostly up to 46.1 µM.
Assay [13] in a line: Immunotoxin (SS1P) sensitization/mitigation study. Vehicle arm (DMEM) (AID 1159513). Also: potency is read from the fitted curve at half-maximal effect. The settings on record: cell viability with vehicle (DMEM); series mostly up to 46.1 µM.
The conditions of assay [14]: Ebola virus entry assay, blue channel fluorescence. This is another data set of the same source.
A short description of assay [15]: qHTS profiling of the MIPE4 collection as inhibitors of Plasmodium falciparum (3D7) proliferation (AID 743344).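 Also: scaled between DMSO vehicle wells and 0.29 µM artemisinin as full inhibition.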 The note with it: P. falciparum 3D7 in erythrocytes, SYBR Green DNA fluorescence, 72 h; at 28.5 µM (top of the series) unless noted. Put shortly: (§1)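 Parasite DNA was quantified by SYBR Green I fluorescence (ex 485, em 535 nm) after overnight lysis in saponin/Triton buffer at room temperature. Cultures at 0.3% parasitemia and 2.5% hematocrit were first exposed to compound for 72 h at 37 C; signals were normalised to artemisinin (0.29 uM) and vehicle wells.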

Assay [16] in a line: qHTS profiling of the MIPE4 collection as inhibitors of Plasmodium falciparum (DD2) proliferation (AID 743345). The note with it: P. falciparum Dd2 in erythrocytes, SYBR Green DNA, 72 h; at 28.5 µM (top of the series) unless noted. The method in brief:
as §1
For orientation: qHTS replaces the single test concentration by a dilution series.

Setting [17] is: AC50: Channel type: primary unless noted, outcome: Channel type: primary unless noted.
For efficacy in this document: 0% is about no effect.

Consider `C#Cc1cccc(Nc2ncnc3cc(OCCOC)c(OCCOC)cc23)c1`, for which the efficacy in assay [1] was -13.7% (inactive). The molecule was called inactive in assay [2], in assay [3], in assay [4], in assay [5], in assay [6] and in assay [7]. The outcome in assay [8] (setting [17]), in assay [9] and in [10] was inactive. For the same molecule, in assay [11], the AC50 was 8.91 µM (active). Further, the figures for the Potency in [12] and in assay [13] were 16.6 µM (active) and 4.69 µM (active), respectively.
For `CN(C/C=C/C#CC(C)(C)C)Cc1cccc2ccccc12`, the efficacy in [1] is -24.6% (inactive). Further, the molecule was called inactive in [2], in [3], in assay [4], in [6], in assay [7] and in assay [14]. In addition, the molecule was classed as inactive in [10] and in assay [11]. The results for the AC50 in [5] and in assay [8] (setting [17]) were 28.2 µM (active) and 35.5 µM (active), respectively.
`CCOC(=O)Nc1ccc2c(c1)N(C(=O)CCN1CCOCC1)c1ccccc1S2`: in [1], the efficacy is 62.7% (inactive). The outcome in assay [2], in assay [3], in assay [4], in assay [5], in [6] and in assay [14] was inactive. Also, the outcome in [9] and in [11] was inactive. The AC50 in [8] (setting [17]) was 39.8 µM (active).
As to `CC#C[C@]1(O)CC[C@H]2[C@@H]3CCC4=CC(=O)CCC4=C3[C@@H](c3ccc(N(C)C)cc3)C[C@@]21C`, the efficacy in assay [1] is 23.8% (inactive). Moreover, the molecule was called inactive in assay [2], in assay [3], in assay [4], in assay [5], in assay [6] and in assay [14]. In addition, the outcome in [8] (setting [17]) and in assay [11] was inactive.
On to `CC(=O)O[C@@]12CO[C@@H]1C[C@H](O)[C@@]1(C)C(=O)[C@H](O)C3=C(C)[C@@H](OC(=O)[C@H](O)[C@@H](NC(=O)OC(C)(C)C)c4ccccc4)C[C@@](O)([C@@H](OC(=O)c4ccccc4)[C@H]21)C3(C)C`, for which the efficacy in assay [1] was 57.5% (inactive). Further, the call in assay [2], in assay [3], in [4], in assay [5], in assay [14] and in assay [9] was inactive. The molecule was classed as inactive in assay [10] and in assay [11]. Moreover, the AC50 in assay [6] and in [8] (setting [17]) was 20 µM (active) each time. Moreover, the Potency result in [12] and in assay [13] was “inactive” throughout.
Regarding `C[C@@H](O)[C@H]1C(=O)N2C(C(=O)O)=C(S[C@@H]3CN[C@H](CNS(N)(=O)=O)C3)[C@H](C)[C@H]12`, in [1], the efficacy is 41.5% (inactive). In addition, the call in assay [2], in assay [3], in assay [4], in assay [5], in assay [6] and in [9] was inactive. Also, the result in assay [10] and in [11] was inactive. For the same molecule, the AC50 in assay [8] (setting [17]) is 25.1 µM (active).
On to `CC(=O)Oc1cc2c(s1)CCN(C(C(=O)C1CC1)c1ccccc1F)C2` (configuration not stated), for which, in [1], the efficacy is 43.8% (inactive). The molecule was classed as inactive in assay [2], in assay [3], in [4], in [5], in assay [6] and in [14]. The result in [8] (setting [17]), in [9] and in [11] was inactive.
As for `CO[C@H]1C=CO[C@@]2(C)Oc3c(C)c(O)c4c(O)c(c(/C=N/N5CCN(C)CC5)c(O)c4c3C2=O)NC(=O)/C(C)=C\C=C[C@H](C)[C@H](O)[C@@H](C)[C@@H](O)[C@@H](C)[C@H](OC(C)=O)[C@@H]1C`, the efficacy in [1] was 60.3% (inactive). The molecule was classed as inactive in [2], in [3], in assay [4], in assay [5], in assay [6] and in [14]. The result in assay [8] (setting [17]), in [9], in assay [10] and in assay [11] was inactive.
As to `COCCCOc1cc(C[C@@H](C[C@H](N)[C@@H](O)C[C@H](C(=O)NCC(C)(C)C(N)=O)C(C)C)C(C)C)ccc1OC`, in [1], the efficacy is 31.8% (inactive). In addition, the outcome in assay [2], in assay [3], in assay [4], in assay [5], in assay [6] and in [8] (setting [17]) was inactive. Further, the outcome in [9], in [10] and in assay [11] was inactive.
In the case of `CC(=O)[C@]1(O)Cc2c(O)c3c(c(O)c2[C@@H](O[C@H]2C[C@H](N)[C@H](O)[C@H](C)O2)C1)C(=O)c1ccccc1C3=O`, the efficacy in [1] is 27.8% (inactive). In addition, the outcome in assay [2], in assay [3], in assay [4], in [7] and in assay [11] was inactive. In addition, the half-maximal activity concentration (AC50) was 14.1 µM (active) in assay [5], 12.6 µM (active) in assay [6] and 12.6 µM (active) in assay [8] (setting [17]).
In the case of `C[C@H]1c2cccc(O)c2C(O)=C2C(=O)[C@]3(O)C(O)=C(C(N)=O)C(=O)[C@@H](N(C)C)[C@@H]3[C@@H](O)[C@@H]21`, the efficacy in [1] is 76.6% (inactive). Also, the molecule was classed as inactive in [2], in assay [3], in [4], in [14] and in [11]. Further, the AC50 was 25.1 µM (active) in assay [5], 20 µM (active) in [6] and 20 µM (active) in assay [8] (setting [17]).
As for `CN(C)c1ccc(O)c2c1C[C@H]1C[C@H]3[C@H](N(C)C)C(=O)C(C(N)=O)=C(O)[C@@]3(O)C(=O)C1=C2O`, the efficacy in [1] is 116% (inactive). Also, the outcome in assay [2], in [3], in assay [4], in [5], in assay [6] and in [14] was inactive. The result in assay [8] (setting [17]), in [9] and in [11] was inactive.
On to `CC(C)C[C@H](NC(=O)[C@H](Cc1ccccc1)NC(=O)c1cnccn1)B(O)O`, for which the efficacy in [1] was -28.6% (inactive). The call in assay [2], in [3], in assay [4], in assay [14], in assay [10] and in [11] was inactive. The AC50 in assay [5] was 0.0794 µM (active); in assay [6] it was 1.26 µM (active); in assay [8] (setting [17]), 1.26 µM (active). Further, the Potency in [12] is 0.0037 µM (active); in assay [13], 0.0148 µM (active).
As for `COC1=CC(=O)C[C@@H](C)[C@]12Oc1c(Cl)c(OC)cc(OC)c1C2=O`, the efficacy in [1] is 30% (inactive). The call in [2], in assay [3], in assay [4], in [5], in assay [6] and in assay [14] was inactive. The outcome in assay [8] (Channel type: confirmation), in assay [8] (Channel type: primary), in assay [10] and in assay [11] was inactive.
On to `CC[C@]1(O)C[C@H]2CN(CCc3c([nH]c4ccccc34)[C@@](C(=O)OC)(c3cc4c(cc3OC)N(C=O)[C@H]3[C@@](O)(C(=O)OC)[C@H](OC(C)=O)[C@]5(CC)C=CCN6CC[C@]43[C@@H]65)C2)C1`, for which, in assay [1], the efficacy was 37.5% (inactive). The molecule was called inactive in [2], in assay [3], in [4], in [6] and in assay [9]. The half-maximal activity concentration (AC50) was 0.282 µM (active) in assay [5] and 0.112 µM (active) in assay [11]. The outcome in assay [8] (setting [17]) is “inactive [Channel type: confirmation]”.
As for `OCCOCCN1CCN(C(c2ccccc2)c2ccc(Cl)cc2)CC1` (configuration not stated), in [1], the efficacy is 86% (inactive). Besides, the result in assay [2], in assay [3], in assay [4], in [14], in assay [10] and in assay [11] was inactive. Further, the AC50 was 25.1 µM (active) in assay [5], 31.6 µM (active) in assay [6] and 31.6 µM (active) in assay [8] (setting [17]).
Consider `O=C(c1ccc(OCCN2CCCCC2)cc1)c1c(-c2ccc(O)cc2)sc2cc(O)ccc12`, for which the efficacy in assay [1] is -297% (inactive). Moreover, the AC50 was 6.31 µM (active) in assay [2], 5.02 µM (active) in assay [4], 0.708 µM (active) in assay [5] and 5.01 µM (active) in assay [11]. Besides, the result in assay [3], in assay [6] and in assay [7] was inactive.
On to `CN(Cc1cnc2nc(N)nc(N)c2n1)c1ccc(C(=O)N[C@@H](CCC(=O)O)C(=O)O)cc1`, for which the efficacy in assay [1] was 38.5% (inactive). The result in assay [2], in assay [3], in assay [4], in assay [5], in [6] and in [14] was inactive. In addition, the result in assay [8] (setting [17]) and in assay [11] was inactive.
Take `Cc1cc2c(s1)Nc1ccccc1N=C2N1CCN(C)CC1`: the parasite growth, % of DMSO control in [15] was 97.1%. Moreover, the parasite growth remaining, % of DMSO control (lower = more inhibition) in assay [16] stood at 94.5%. In addition, in [1], the efficacy is 36% (inactive). Moreover, the outcome in [2], in assay [3], in assay [4], in assay [5], in [6] and in assay [14] was inactive. The result in assay [9] and in assay [11] was inactive. In addition, the AC50 in assay [8] (setting [17]) is 39.8 µM (active).
As to `CCN(CCO)CCCC(C)Nc1ccnc2cc(Cl)ccc12` (configuration not stated), the efficacy in assay [1] is 21.3% (inactive). Also, the call in assay [2], in assay [3], in [4] and in [7] was inactive. Moreover, the AC50 is 1.12 µM (active) in assay [5], 1.41 µM (active) in assay [6], 1.41 µM (active) in [8] (setting [17]) and 1.26 µM (active) in assay [11]. Also, the Potency entry in [12] and in assay [13] was “inactive” in each case.
Regarding `CC(C)(C)NC(=O)[C@H]1CC[C@H]2[C@@H]3CC[C@H]4NC(=O)C=C[C@]4(C)[C@H]3CC[C@]12C`, the efficacy in assay [1] was 71.8% (inactive). Besides, the molecule was called inactive in [2], in assay [3], in [4], in assay [5], in [6] and in [14]. Further, the outcome in assay [8] (setting [17]), in assay [9] and in [11] was inactive.
Turning to `CN(C)CCOC(c1ccc(Cl)cc1)c1ccccn1` (configuration not stated), the efficacy in assay [1] is 34.3% (inactive). The molecule was called inactive in assay [2], in [3], in assay [4], in [6], in [14] and in assay [10]. Further, the outcome in assay [11] was inactive. Further, the AC50 in assay [5] was 22.4 µM (active); in assay [8] (setting [17]) it was 39.8 µM (active).
